This note sets out measurements from ChEMBL document CHEMBL4888484, “Replenishing the malaria drug discovery pipeline: Screening and hit evaluation of the MMV Hit Generation Library 1 (HGL1) against asexual blood stage Plasmodium falciparum ,using a nano luciferase reporter read-out” (2022).

In all, about 4,800 compounds went through this assay and about 410 (8.5%) showed an effect of 50% or more. The list comes from a sample in which strong results are over-represented; it also holds similar structures and randomly drawn compounds.

As usually defined, the % Inhibition is the drop in the measured response relative to a control, in per cent.

The test relates to Plasmodium falciparum. In words: Confirmatory screen in NF54 pLDH assay, in single point, at 2uM, 72h. It counts as functional, Erythrocyte. The following applies: timepoint 72 hour.
As for `COc1ccc(NC(=O)N2CC[C@H](CC(=O)NCc3ccccc3)C2)cc1OC`, the “% Inhibition” value is -11%. For `CC(C)CN1C(=O)CC[C@@H](C(=O)NCCCN2CCOCC2)[C@@H]1c1cccnc1`, the “% Inhibition” value is on record as -17%. As to `CC1(C)C(NCC(O)COc2ccc(F)c(F)c2)[C@@H]2CCC[C@@H]21` (some centres undefined), the “% Inhibition” value came to 75%.

In the case of `COc1cccc(CNCCCn2ccnc2)c1OCc1ccc(F)cc1`, the “% Inhibition” value stood at 10%.

As for `Oc1nc(-c2cccc(C(F)(F)F)c2)sc1-c1ccccc1`, the “% Inhibition” value is 2%. Consider `COCc1cnc(NC(=O)NC2(c3ncccn3)CCOCC2)s1`, for which the “% Inhibition” value came out at 10%.

Regarding `Cc1ccc2c(c1)N(C(=O)c1c[nH]c(C)cc1=O)CCC2`, the “% Inhibition” value was -3%.

Take `Cc1ccc(C(=O)NCCn2cnc3ccccc3c2=O)cn1`: the “% Inhibition” value stood at -7%. Regarding `CCc1ccc(NC(=O)c2c(C)sc3ncnc(N4CCCCC4)c23)cc1`, the “% Inhibition” value is reported as 12%.

With `O=c1[nH]c2cc3c(cc2c(=O)n1Cc1nc(-c2ccc(Cl)cc2)no1)OCO3`, the “% Inhibition” value was 9%. On to `Cc1nnc(NC(c2cnc3ccccc3c2)[C@H]2C[C@@H](O)C2)s1` (some centres undefined), for which the “% Inhibition” value is 12%. For the molecule `COC[C@H](NCCc1cc(F)cc2c1OCOC2)C1CC1`, the “% Inhibition” value was 82%. For `CC(C)c1ccc(NC(=O)CCC(=O)N2CCc3ccccc3C2)cc1`, the “% Inhibition” value is given as 9%.

For the molecule `CC(C)CC[C@@H](CCNCCN(C)C)c1ccc(Cl)cc1`, the “% Inhibition” value was 103%. For the molecule `N#Cc1cc2cc(Cl)cnc2nc1N1CCCCC1`, the “% Inhibition” value is on record as 16%. On to `O=C(c1ccc2c(c1)OCO2)N1CCn2c1nc1ccccc12`, for which the “% Inhibition” value was 3%. Turning to `Cc1nn(-c2ccccc2)c2nc(Cc3ccccc3)nc(N3CCCN(C(=O)NC4CCCCC4)CC3)c12`, the “% Inhibition” value stood at 8%. Regarding `CN(CC(=O)Nc1ccccc1C(F)(F)F)C1CNC1`, the “% Inhibition” value amounted to 8%. With `CC(=O)c1nc2cc(F)c(N3CCOCC3)cc2nc1C`, the “% Inhibition” value is listed as -13%. As for `CCc1nnc2c(S(=O)(=O)Nc3cc(F)cc(F)c3)cccn12`, the “% Inhibition” value came out at 9%.

Regarding `Cc1ccc(CC[C@H]2Nc3ccccc3C(c3ccccc3)(c3ccccc3)O2)o1`, the “% Inhibition” value is given as 66%. Turning to `CC1CCCC(C)N1C(=O)CN(C)c1cccc2cccnc12` (centres undefined), the “% Inhibition” value came out at 4%. As for `Cc1ccc(S(=O)(=O)Nc2c(S(=O)(=O)c3ccc(C)cc3)c3nc4ccccc4nc3n2C[C@H]2CCCO2)cc1`, the “% Inhibition” value is recorded as 8%. On to `O=C(Nc1ccc(F)cc1)c1c(-c2ccc(Cl)cc2)nc2n1CCS2(=O)=O`, for which the “% Inhibition” value was -4%. As to `Cc1ccc(F)cc1NC(=O)N1CCC12CCC2`, the “% Inhibition” value was 11%. In the case of `O=C(Nc1ccc(N2CCn3c(nc4cc(Cl)ccc43)C2)cc1)NC1CCCCC1`, the “% Inhibition” value came out at -13%. As to `O=C(C[C@H]1CCC(=O)N(Cc2ccccc2)CC1)NC1CCN(Cc2ccccc2)CC1`, the “% Inhibition” value is recorded as 6%. As to `O=C(CN1C[C@@H](c2ccccc2)Oc2ccccc2C1=O)Nc1ccccc1`, the “% Inhibition” value is on record as -14%. In the case of `c1ccc(-c2cccnc2NCc2cscn2)cc1`, the “% Inhibition” value is recorded as -3%. For the molecule `C[C@@H]1CN(C(=O)NCCc2ccc(C(F)(F)F)cn2)C[C@H](C)O1`, the “% Inhibition” value is 6%. With `COc1ccc(C)cc1NC(=O)N1CC(c2nc(C(C)C)nn2C)C1`, the “% Inhibition” value was 1%. For the molecule `Cn1ccc(C(=O)Nc2ccc(-c3ccccc3)cn2)cc1=O`, the “% Inhibition” value is on record as -11%. With `CCn1ncc(NC(=O)c2cc(-c3ccccc3)on2)c1C` the figure was -19%; with `CN(Cc1ccn(C)n1)C(=O)c1cc(S(=O)(=O)N(C)C)c(Cl)cc1Cl`, 8%; with `CC1(C)COC(=O)[C@H]1OCN1CCCC1=O`, -7%. With `O=S(=O)(c1c(Cl)cccc1Cl)N1CCC[C@@H]1CN1CCCC1` the figure was 8%; with `Cc1noc(C)c1CC(=O)Nc1cccc(-c2nnco2)c1`, 9%.

For the molecule `c1ccc(-c2nc(C[n+]3ccc4c(c3)CCCC4)cs2)cc1`, the “% Inhibition” value is given as 56%. Consider `Cc1cnc(C2CCC2)n1CCNS(=O)(=O)c1ccccc1`, for which the “% Inhibition” value is reported as 2%.

In the case of `CN(C)c1cccc(C(=O)N2CCN(c3ncc(F)cn3)C(=O)C2)c1`, the “% Inhibition” value worked out at 10%. Turning to `C=CCN(CC=C)S(=O)(=O)c1ccc(S(=O)(=O)NC)cc1`, the “% Inhibition” value came to -10%. As for `CCN(CC)c1ccc(C(=O)C(F)(F)F)c(O)c1`, the “% Inhibition” value turned out to be 0%. For `COc1ccc(-c2nnc(COc3ccc(-c4ccccc4)cc3)s2)cc1`, the “% Inhibition” value was -10%. On to `CN(C)c1ccc(-c2nc(C(F)(F)F)cc(C(F)(F)C(F)(F)F)n2)cc1`, for which the “% Inhibition” value is 5%. As to `C[C@H]1Cc2cc(C(=O)NCc3nc(C(F)(F)F)n[nH]3)ccc2O1`, the “% Inhibition” value came to 10%.

Consider `COCc1ncc(-c2noc(C3CC4CCC3C4)n2)c(N)n1` (centres undefined), for which the “% Inhibition” value amounted to -14%. Turning to `CC(Oc1ccc2c(c1)C(c1ccccc1)N(Cc1ccccc1F)CC2)C(=O)NC1CC1` (centres undefined), the “% Inhibition” value came out at 50%. Regarding `COc1c2c(cc3c1[C@@H](C#CCOc1ccccc1)[N+](C)(C)CC3)OCO2`, the “% Inhibition” value is reported as 68%.

In the case of `COc1ccc2cc3n(c2c1)C[C@](C(=O)NC1CCCCCC1)(c1ccccc1)N(Cc1ccc(OC(C)C)cc1)C3=O`, the “% Inhibition” value is reported as -23%. `O=C1CCCc2nc3[nH]n(-c4ccccc4)c(=O)c3cc21`: the “% Inhibition” value stood at 13%.

Consider `COc1ccccc1-n1c(=O)[nH]c2nc(N3CCN(c4ccccn4)CC3)ncc2c1=O`, for which the “% Inhibition” value amounted to 3%.

Turning to `O=C(CN1C=CCC=C1c1nc(-c2ccc(Br)cc2)cs1)c1ccccc1`, the “% Inhibition” value is listed as 46%. On to `COCc1nsc(N2CCC(c3c(F)cccc3F)CC2)n1`, for which the “% Inhibition” value was determined as 7%.

For `O=C(Cc1ccccc1)Nc1c2c(nc3c1CCC3)CCCC2`, the “% Inhibition” value is listed as 8%. On to `CCN1CCN(c2cccc(NC(=O)c3cc(F)cc4c(=O)c5cc(F)ccc5[nH]c34)c2)CC1`, for which the “% Inhibition” value worked out at 96%. For the molecule `CC1CCCC(C)C12NC(=O)N(CN1CCN(CCOc3ccccc3Cl)CC1)C2=O` (centres undefined), the “% Inhibition” value was 5%. Consider `CCc1c(C)nn(S(=O)(=O)c2ccc3ccccc3c2)c1O`, for which the “% Inhibition” value is -3%. Consider `Nc1ccc(Cc2nnc3n2CCC3)cc1`, for which the “% Inhibition” value came out at 8%.

On to `O=C(NCCN1CCCC1)c1ccc2c(c1)OCCO2`, for which the “% Inhibition” value is recorded as -7%.

For the molecule `Cc1c2c(C(F)(F)F)cc(=O)n(CCC(=O)Nc3ncc(Cl)cc3Cl)c2nn1C`, the “% Inhibition” value was found to be -7%. On to `COCCCn1c(NS(=O)(=O)c2ccccc2)c(S(=O)(=O)c2ccc(C)cc2)c2nc3ccccc3nc21`, for which the “% Inhibition” value is 49%. Consider `O=C(N[C@@H]1CN(Cc2ccccn2)CCC[C@H]1O)c1ccc(OCc2ccccc2)cc1`, for which the “% Inhibition” value turned out to be 42%. On to `C[C@H](C(=O)NCC1CCN(Cc2ccccc2F)CC1)C1CCOCC1`, for which the “% Inhibition” value was 3%.

For `Cc1ccc(C(=O)Nc2c(C(N)=O)sc3nc(C(F)F)cc(C4CC4)c23)cc1`, the “% Inhibition” value came to -9%.

For the molecule `Cc1ccc(N2C(=O)CN(CC(C)C)[C@H]3CS(=O)(=O)C[C@H]32)cc1`, the “% Inhibition” value is recorded as 14%. With `Cc1nn(-c2ccccn2)c(O)c1C(c1ccccc1)c1c(C)nn(-c2ccccn2)c1O`, the “% Inhibition” value is listed as 86%. Take `N#CCC(=O)NC1CCC(CC2CCC(NC(=O)CC#N)CC2)CC1` (centres undefined): the “% Inhibition” value turned out to be -2%. The value for `O=C(N[C@@H](N1CCCCCC1)C(Cl)(Cl)Cl)c1cccc(Cl)c1` was -20%; that for `O=c1[nH]c2cc(Cl)c(S(=O)(=O)Cl)cc2[nH]1` was 6%. `O=C(Nc1ccc(NC2CCOCC2)cc1)c1cc(F)c(O)c(F)c1`: the “% Inhibition” value is -10%. With `CCn1cc(-c2nc(-c3ccccc3C)no2)c(=O)c2cc(F)c(N3CCCCC3)cc21`, the “% Inhibition” value was 42%. For the molecule `Cc1ccc(NC(=O)Cn2c(=O)n(Cc3ccco3)c(=O)c3ccccc32)c(C)c1`, the “% Inhibition” value is -13%. On to `CCCCCc1c(C)nc2[nH]n(-c3ccccc3)c(=O)c2c1O`, for which the “% Inhibition” value was determined as -22%. The value for `O=C1C[C@@H](c2cccc(Br)c2)c2c(O)nc(N3CCOCC3)nc2N1` was -7%. Consider `CN(C)CC(O)COc1ccc(S(=O)(=O)c2ccc(OCC(O)CN(C)C)c(Cl)c2)cc1Cl` (centres undefined), for which the “% Inhibition” value turned out to be 61%. With `O=C(COC(F)F)N1CCc2ccncc21` the figure was -8%. The value for `COc1ccc(CC(=O)Nc2cc(C)n(-c3cccc(Cl)c3)n2)cc1` was 93%.

With `N#Cc1ccccc1OCc1csc(-c2ccccn2)n1`, the “% Inhibition” value is reported as 6%. Take `Cc1ccc[n+](Cc2ccc3ccccc3n2)c1`: the “% Inhibition” value is listed as 53%. Turning to `Cc1c(F)cccc1NC(=O)N1CCN(C2=CC3=N[C@@H](C)CN3C=N2)CC1`, the “% Inhibition” value turned out to be 54%. As to `O=C(NCCN1CCCC1)c1ccc2nc(-c3ccc(Cl)cc3)cn2c1`, the “% Inhibition” value worked out at 70%.

Turning to `CCC(=O)N1CCc2sc(S(=O)(=O)N3CCN(c4cc(C)ccc4C)CC3)cc2C1`, the “% Inhibition” value was 38%. For the molecule `O=C1CN(C(=O)C2CC2c2ccccc2C(F)(F)F)CCN1` (centres undefined), the “% Inhibition” value is -4%. As for `Cc1cc(NC(=O)[C@@H](c2ccccc2)N2CCCCC2=O)sn1`, the “% Inhibition” value is given as 1%. `c1ccc(C(c2ccccc2)N2CCN(c3nn4cnnc4c4ccccc34)CC2)cc1`: the “% Inhibition” value is reported as 65%. With `CCC(=O)Nc1nc2c(OC)cc(NS(=O)(=O)c3c(C)noc3C)cc2s1` the figure was 10%; with `O=C1[C@@H]2CCCN2C(=O)N1Cc1ccnc(OC2CCOCC2)c1`, -11%.

In the case of `CC(=Cc1cn(C(C)(C)C)nn1)c1nc(C)c(C#N)c(=O)[nH]1`, the “% Inhibition” value is listed as 10%. For the molecule `CC1(CCCCNC(=O)N2CC[C@H](S(C)(=O)=O)C2)OCCO1`, the “% Inhibition” value turned out to be 6%. Consider `FC(F)(F)c1cnc(-c2csc(NC3CCCCC3)n2)c(Cl)c1`, for which the “% Inhibition” value was 15%.

Take `O=c1[nH]c2nc(N3CCCCC3)ncc2c(=O)n1Cc1ccco1`: the “% Inhibition” value is -14%. Take `O=C(c1coc(-c2ccccc2)n1)N1CCc2cc(Br)ccc21`: the “% Inhibition” value is 1%. With `CC[C@H]1CN2C=NC(N3CCN(C(=O)Nc4cc(F)cc(F)c4)CC3)=CC2=N1`, the “% Inhibition” value is recorded as 46%. As for `CC1=CC(=[N+](CCO)CCO)C=C/C1=C(\c1ccc(N(CCO)CCO)cc1C)c1ccccc1Cl`, the “% Inhibition” value is given as 87%. On to `COc1ccccc1CNC(=O)c1cnn2c3c(cnc12)CCCC3`, for which the “% Inhibition” value turned out to be -2%. The value for `Nc1c(-c2ccc(F)cc2)nsc1C(=O)NC1CCN(Cc2ccccc2)CC1` was 8%; that for `O=C(NCCc1cccs1)c1cnn2c(-c3ccc4c(c3)OCO4)ccnc12` was -8%. On to `Cc1nc2ccccc2cc1OCc1ccc(F)cc1`, for which the “% Inhibition” value is 12%. For the molecule `Cc1nc(Cn2nnc(NC(=O)c3cccc(F)c3)c2C)no1`, the “% Inhibition” value is on record as 8%.
